A number with no mark means an inactive call. Records with an inconclusive call do not appear. The source made the active and inactive calls. Unless noted, calls follow the shape of the dose curve; as a rule, active = well fitted curve in the direction sought with a large enough effect in the repeat runs; inconclusive = weak or mixed curves; inactive = no such curve, though single readings can be large; an effect the other way counts as inactive or inconclusive.

The text below walks through data of PubChem BioAssay (Tox21).

For assay [1], the target named is Progesterone receptor (Homo sapiens) (UniProt P06401). As to the kind of experiment: qHTS assay to identify small molecule agonists of the progesterone receptor (PR) signaling pathway (AID 1346784; calls by dose curve; also: nearly all actives have a fitted effect of over 30% in size). Summed up:
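Agonist qHTS: compounds pinned onto 3,000 PR-UAS-bla HEK 293T cells per well in charcoal-stripped serum medium, 16hr at 37C, then beta-lactamase activity measured by LiveBLAzer FRET fluorescence after 2 hours at room temperature.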

The target is the same in assay [2]. As to the kind of experiment: qHTS assay to identify small molecule antagonists of the progesterone receptor (PR) signaling pathway (AID 1346795; active = well fitted inhibition curve with a large enough effect in the signal ratio in the repeat runs, not every such curve was filed as active; the % refers to the signal ratio). Summed up:
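Antagonist mode with agonist R5020 at 1 nM final and 16 hr incubation at 37C. Reporter was beta-lactamase driven by UAS in HEK293T (PR-UAS-bla), 2% charcoal-stripped serum; signal from LiveBLAzer FRET substrate, 2 hr at room temperature.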
On the technique in general: Quantitative high-throughput screening tests each substance at several concentrations.

Assay [3] in a line: qHTS assay to identify small molecule antagonists of the progesterone receptor (PR) signaling pathway - cell viability counter screen (AID 1346798). Also: series mostly up to about 92 µM; nearly all actives have a fitted effect of over 50% in size. In outline:
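Cytotoxicity read as CellTiter-Glo luminescence (30 min, room temperature) in the same wells as the beta-lactamase readout. HEK293T PR-UAS-bla cells in charcoal-stripped 2% FBS received compound and R5020, then 16 h at 37C, 5% CO2.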

Assay [4] can be described thus: qHTS assay to identify small molecule agonists of the progesterone receptor (PR) signaling pathway - cell viability counter screen (AID 1346799; calls by dose curve; also: nearly all actives have a fitted effect of over 45% in size). Summed up:
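Cytotoxicity measured by CellTiter-Glo luminescence (30 min, RT) in the same wells as the PR beta-lactamase agonist read. Those HEK293T cells had 16 h compound treatment at 37 C in 2% charcoal-stripped FBS medium.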

A short description of assay [5]: qHTS assay to identify small molecule antagonists of the TGF-beta/Smad signaling pathway - cell viability counter screen (AID 1346824). Also: nearly all actives have a fitted effect of over 50% in size. In outline: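 Cytotoxicity counter-screen run in the same wells as the beta-lactamase Smad reporter read: CellTiter-Glo luminescence after 30 min at room temperature. HEK 293T SBE-bla cells had 5 hr compound exposure at 37 C with TGF-beta1 (0.25 ng/mL stock).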

A short description of assay [6]: qHTS assay to identify small molecule agonists of the TGF-beta/Smad signaling pathway - cell viability counter screen (AID 1346829). Also: top concentration of the series differs between compounds; nearly all actives have a fitted effect of over 45% in size. Summed up: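 After overnight seating at 37 C and 5% CO2, reporter cells got compounds for 5 hr and FRET substrate for 2 hr; cell viability then came from CellTiter-Glo luminescence.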
Assay [7] can be described thus: qHTS assay to identify small molecule agonists of the TGF-beta/Smad signaling pathway (AID 1346859; active = well fitted activation curve with a large enough effect in the signal ratio in the repeat runs, not every such curve was filed as active; the % refers to the signal ratio; also: series mostly up to about 77 µM). Summed up: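 Fluorescence (ex 405 nm; em 460 and 530 nm) was read 2 h after LiveBLAzer FRET substrate at RT. The preceding compound treatment of overnight-plated SBE-bla HEK293T cells lasted 5 h at 37 C.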
In assay [8] the target is Thyrotropin-releasing hormone receptor (Homo sapiens) (UniProt P34981). As to the kind of experiment: qHTS assay to identify small molecule antagonists of the thyrotropin-releasing hormone receptor (TRHR) signaling pathway (AID 1346877; active = well fitted inhibition curve with a large enough effect in the repeat runs, not every such curve was filed as active; also: series mostly up to about 51 µM). Summed up:
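Intracellular calcium fluorescence, read kinetically every second over 3 min, reports TRH-evoked signalling in HEK293 cells carrying TRHR. Test compounds were added 5 min ahead of a 1 nM TRH challenge.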

Assay [9] shares this target. As to the kind of experiment: qHTS assay to identify small molecule agonists of the thyrotropin-releasing hormone receptor (TRHR) signaling pathway (AID 1346891; calls by dose curve; also: series mostly up to about 58 µM). Summed up:
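Agonist-mode intracellular calcium readout: kinetic fluorescence over 3 min at 1 s intervals after compound addition to TRHR-HEK293 cells (18 h seeded, 2 h dye-loaded at 37 C). Fifteen concentrations, triplicates.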

Assay [10] can be described thus: Human pregnane X receptor (PXR) small molecule agonists, qHTS cell viability counter screen (AID 1346977). Also: nearly all actives have a fitted effect of over 50% in size. In outline: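 Same-well viability read: CellTiter-Fluor added after 23 hr compound exposure, fluorescence measured 1 hr later. Cells were PXR-Luc HepG2 seeded at 2,000/well in 5% charcoal-stripped FBS medium, rested 5 hr before dosing at 37 C.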
A short description of assay [11]: Caspase-3/7 induction in HepG2 cells by small molecules, qHTS assay (AID 1346978). Also: nearly all actives have a fitted effect of over 15% in size. In outline:
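Caspase-3/7 induction was measured by Caspase-Glo 3/7 luminescence (30 min, room temperature) after a 17 hr compound exposure of wild-type HepG2 cells seeded at 2,000 per well and pre-incubated 5 hr.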

The nature of assay [12]: Caspase-3/7 induction in CHO-K1 cells by small molecules, qHTS assay (AID 1346980). Also: nearly all actives have a fitted effect of over 15% in size. In outline: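 Luminescent Caspase-Glo 3/7 read (30min, room temperature) quantified apoptosis induction. Cells were wild-type CHO-K1, treated with compound for 17hr at 37 C and 5% CO2.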
Assay [13] is described as follows: Caspase-3/7 induction in HepG2 cells by small molecules, qHTS cell viability counter screen (AID 1346981). Also: series mostly up to about 92 µM; nearly all actives have a fitted effect of over 30% in size. Summed up: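 HepG2, WT, 2,000 cells/well; 5 hr pre-incubation 37 C/5% CO2; compound pin-transferred from DMSO; 16 hr exposure; CellTiter-Fluor, 1 hr; fluorescence read.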
In assay [14] the target is Nuclear receptor subfamily 1 group I member 2 (Homo sapiens) (UniProt O75469). As to the kind of experiment: Human pregnane X receptor (PXR) small molecule agonists, qHTS assay (AID 1346982). Also: nearly all actives have a fitted effect of over 35% in size. Also: potency is read from the fitted curve at half-maximal effect. Summed up: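 Luciferase signal from ONE-Glo (30 min, room temperature) measured activation of hPXR-driven CYP3A4 reporter expression in PXR-Luc HepG2 cells treated with compounds for 24 hr at 37 C.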

For assay [15], the target named is Cytochrome P450 2D6 (Homo sapiens) (UniProt P10635). As to the kind of experiment: Cytochrome P450 Family 2 Subfamily D Member 6 (CYP2D6) small molecule antagonists: luciferase reporter qHTS assay (AID 1671196). Also: series mostly up to about 120 µM; nearly all actives have a fitted effect of over 50% in size. Summed up: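 Read-out is luminescence from luciferin formed by CYP2D6 turnover of a proluciferin substrate, recorded as relative luminescence units. Reactions ran 1 h at room temperature after NADPH regeneration solution was added.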
For orientation: Reporter assays use an easily measured gene product as a stand-in for the process of interest.

Assay [16] deals with Cytochrome P450 2C19 (Homo sapiens) (UniProt P33261). Nature of the assay: Cytochrome P450 Family 2 Subfamily C Member 19 (CYP2C19) small molecule antagonists: luciferase reporter qHTS assay (AID 1671197). Also: series mostly up to about 120 µM; nearly all actives have a fitted effect of over 65% in size. Summed up: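 Inhibition of CYP2C19 was scored from loss of luminescence in a P450-Glo proluciferin substrate assay, NADPH-started and run 1 h at 37C, with ketoconazole as positive control.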

A short description of assay [17]: Caspase-3/7 induction in CHO-K1 cells by small molecules, qHTS cell viability counter screen (AID 1346979). Also: nearly all actives have a fitted effect of over 35% in size. In outline:
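Cytotoxicity counter screen: CellTiter-Fluor added to compound-treated wild-type CHO-K1 cells at 16 h (37C, 5% CO2), fluorescence measured 1 h later; same wells as caspase-3/7 measurement.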

The target in assay [18] is Nuclear receptor subfamily 1 group I member 2 (Rattus norvegicus) (UniProt Q9R1A7). Nature of the assay: Rat pregnane X receptor (rPXR) activation by small molecules, qHTS assay (AID 1346983). Also: nearly all actives have a fitted effect of over 20% in size. The conditions noted are these: rPXR luciferase reporter cells, One-Glo luminescence, 24 h; hits give high values. Summed up:
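Luminescent readout (One-Glo luciferase, 30 min room temperature) followed 24 hr compound treatment at 37 C of rPXR cells plated 2,000 per well and preincubated 5hr; qHTS format with compounds delivered in DMSO.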

Assay [19] has as its target Nuclear receptor subfamily 1 group I member 2 (Homo sapiens) (UniProt O75469). Nature of the assay: CYP3A4 induction through human pregnane X receptor (PXR) by small molecules, qHTS assay (AID 1346984). Also: nearly all actives have a fitted effect of over 40% in size. Summed up:
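Luminescence readout: luciferase signal after One-Glo (30 min, room temperature), following 3 h at 37C with 3uM final Luciferin-IPA P450 substrate. Cells were DPX-2 (HepG2, PXR/CYP3A4-luc co-transfected) dosed for 24 h.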

Assay [20] has the same target. As to the kind of experiment: Human pregnane X receptor (PXR) activation by small molecules, qHTS assay (AID 1346985). Also: nearly all actives have a fitted effect of over 40% in size. Summed up: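 DPX-2 cells (HepG2 co-transfected with a PXR response element and a CYP3A4-promoter luciferase construct) were seeded at 2,000 per well, rested 5 hr at 37C, then exposed to DMSO-dissolved compounds for 24 hr. Activation was read as luciferase luminescence.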
% is scaled to controls: 0 for no effect and ±100 for the full control effect.

Sequence of Progesterone receptor (Homo sapiens) (P06401 whole entry, looked up): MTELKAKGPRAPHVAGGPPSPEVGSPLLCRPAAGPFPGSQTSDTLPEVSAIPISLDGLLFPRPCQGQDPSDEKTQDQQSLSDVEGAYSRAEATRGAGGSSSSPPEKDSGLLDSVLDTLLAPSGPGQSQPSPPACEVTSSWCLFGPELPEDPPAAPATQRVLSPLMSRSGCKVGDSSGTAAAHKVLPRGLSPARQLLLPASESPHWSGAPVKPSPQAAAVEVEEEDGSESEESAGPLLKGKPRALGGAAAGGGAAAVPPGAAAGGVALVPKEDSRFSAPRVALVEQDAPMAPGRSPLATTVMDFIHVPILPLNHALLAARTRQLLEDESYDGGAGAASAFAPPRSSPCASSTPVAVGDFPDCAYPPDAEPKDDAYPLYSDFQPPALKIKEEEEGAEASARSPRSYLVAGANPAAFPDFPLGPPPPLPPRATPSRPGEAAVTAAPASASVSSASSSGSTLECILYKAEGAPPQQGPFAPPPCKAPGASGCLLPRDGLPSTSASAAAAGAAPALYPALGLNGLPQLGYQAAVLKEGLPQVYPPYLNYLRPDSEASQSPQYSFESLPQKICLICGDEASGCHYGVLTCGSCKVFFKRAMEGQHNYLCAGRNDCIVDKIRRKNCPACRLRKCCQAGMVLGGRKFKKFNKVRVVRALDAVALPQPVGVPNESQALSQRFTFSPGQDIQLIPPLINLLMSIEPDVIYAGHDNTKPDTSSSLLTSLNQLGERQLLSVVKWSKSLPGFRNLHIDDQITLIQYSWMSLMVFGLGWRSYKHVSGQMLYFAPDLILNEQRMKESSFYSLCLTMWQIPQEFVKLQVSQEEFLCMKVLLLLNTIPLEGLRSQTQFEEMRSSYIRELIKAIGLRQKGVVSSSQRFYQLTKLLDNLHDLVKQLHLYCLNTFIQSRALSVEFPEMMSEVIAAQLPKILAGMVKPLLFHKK
Sequence of Nuclear receptor subfamily 1 group I member 2 (Homo sapiens) (O75469 whole entry, looked up): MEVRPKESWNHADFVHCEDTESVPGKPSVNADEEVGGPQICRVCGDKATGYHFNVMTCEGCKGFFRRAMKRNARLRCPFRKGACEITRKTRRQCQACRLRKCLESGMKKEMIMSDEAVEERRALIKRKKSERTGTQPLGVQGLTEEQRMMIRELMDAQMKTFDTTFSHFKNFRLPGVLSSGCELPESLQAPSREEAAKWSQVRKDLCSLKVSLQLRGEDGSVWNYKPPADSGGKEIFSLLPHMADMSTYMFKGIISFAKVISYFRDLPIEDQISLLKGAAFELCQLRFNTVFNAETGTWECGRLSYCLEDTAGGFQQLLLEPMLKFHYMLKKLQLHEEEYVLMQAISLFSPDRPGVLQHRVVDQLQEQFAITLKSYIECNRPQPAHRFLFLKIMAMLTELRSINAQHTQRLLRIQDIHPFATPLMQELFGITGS
Sequence of Cytochrome P450 2C19 (Homo sapiens) (P33261 whole entry, looked up): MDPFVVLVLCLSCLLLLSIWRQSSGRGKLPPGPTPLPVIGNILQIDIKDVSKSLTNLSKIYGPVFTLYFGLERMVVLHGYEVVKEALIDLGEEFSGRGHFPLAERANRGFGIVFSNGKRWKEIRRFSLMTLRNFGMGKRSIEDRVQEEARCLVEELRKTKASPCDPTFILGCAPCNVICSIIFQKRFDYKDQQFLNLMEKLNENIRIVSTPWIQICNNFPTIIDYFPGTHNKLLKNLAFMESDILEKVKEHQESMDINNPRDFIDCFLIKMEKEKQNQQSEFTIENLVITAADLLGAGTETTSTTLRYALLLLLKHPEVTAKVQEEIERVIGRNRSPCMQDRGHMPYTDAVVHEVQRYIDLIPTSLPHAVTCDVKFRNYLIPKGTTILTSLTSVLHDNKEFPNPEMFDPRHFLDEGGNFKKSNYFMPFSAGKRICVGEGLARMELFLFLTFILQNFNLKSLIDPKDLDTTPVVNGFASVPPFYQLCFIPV
Sequence of Cytochrome P450 2D6 (Homo sapiens) (P10635 whole entry, looked up): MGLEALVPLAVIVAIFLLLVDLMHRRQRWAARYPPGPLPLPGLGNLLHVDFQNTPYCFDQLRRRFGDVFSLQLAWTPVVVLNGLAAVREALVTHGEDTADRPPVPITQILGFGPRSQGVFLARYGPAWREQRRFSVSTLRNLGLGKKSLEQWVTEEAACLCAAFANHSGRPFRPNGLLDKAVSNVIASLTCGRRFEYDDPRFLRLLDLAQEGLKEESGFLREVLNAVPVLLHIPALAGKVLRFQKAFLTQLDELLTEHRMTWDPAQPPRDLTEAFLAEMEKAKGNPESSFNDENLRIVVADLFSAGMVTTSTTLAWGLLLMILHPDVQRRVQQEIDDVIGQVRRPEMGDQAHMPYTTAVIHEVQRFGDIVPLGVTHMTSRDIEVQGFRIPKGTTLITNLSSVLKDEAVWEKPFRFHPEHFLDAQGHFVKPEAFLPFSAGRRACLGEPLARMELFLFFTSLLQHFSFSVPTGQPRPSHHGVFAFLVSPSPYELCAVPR
Sequence of Thyrotropin-releasing hormone receptor (Homo sapiens) (P34981 whole entry, looked up): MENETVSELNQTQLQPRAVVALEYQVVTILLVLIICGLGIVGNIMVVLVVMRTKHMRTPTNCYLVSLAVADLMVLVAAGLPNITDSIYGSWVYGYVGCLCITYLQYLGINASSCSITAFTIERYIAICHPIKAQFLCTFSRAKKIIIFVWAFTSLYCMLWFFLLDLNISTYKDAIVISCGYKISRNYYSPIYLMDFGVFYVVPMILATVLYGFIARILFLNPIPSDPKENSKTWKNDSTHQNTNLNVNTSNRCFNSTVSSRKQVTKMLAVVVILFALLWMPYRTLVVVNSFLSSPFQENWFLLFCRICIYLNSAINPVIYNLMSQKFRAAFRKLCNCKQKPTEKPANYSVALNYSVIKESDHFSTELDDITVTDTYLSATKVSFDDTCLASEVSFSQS
Sequence of Nuclear receptor subfamily 1 group I member 2 (Rattus norvegicus) (Q9R1A7 whole entry, looked up): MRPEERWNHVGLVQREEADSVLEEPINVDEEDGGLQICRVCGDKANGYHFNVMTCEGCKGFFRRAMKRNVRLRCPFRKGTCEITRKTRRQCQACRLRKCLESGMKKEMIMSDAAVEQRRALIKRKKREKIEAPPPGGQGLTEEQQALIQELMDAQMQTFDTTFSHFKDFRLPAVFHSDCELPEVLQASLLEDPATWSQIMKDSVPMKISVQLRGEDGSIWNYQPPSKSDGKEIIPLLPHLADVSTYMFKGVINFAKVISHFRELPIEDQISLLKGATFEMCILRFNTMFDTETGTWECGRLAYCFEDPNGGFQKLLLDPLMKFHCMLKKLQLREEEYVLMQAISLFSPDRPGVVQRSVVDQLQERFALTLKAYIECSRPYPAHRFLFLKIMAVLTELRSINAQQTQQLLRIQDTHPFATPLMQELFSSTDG

For the compound `CCCN(CCC)C(=O)SCC`, the Potency result in assay [1], in assay [2], in assay [3], in assay [4], in assay [5] and in assay [6] was “inactive” in each case. Moreover, the Potency entry in [7], in [8], in [10], in assay [11], in [12] and in assay [13] was “inactive” in each case. The Potency entry in assay [14], in assay [15] and in [16] was “inactive” throughout. Also, in [9], the call was inactive.
Regarding `C[n+]1ccn(CCO)c1`, the Potency result in [1], in [2], in [3], in assay [4], in assay [5] and in assay [6] was “inactive” in each case. In addition, the Potency result in assay [7], in assay [8], in assay [10], in assay [11], in assay [12] and in assay [13] was “inactive” throughout. Besides, the Potency entry in [14] and in [15] was “inactive” throughout. Also, the call in [9] was inactive.
On to `CC1(C)[C@@H](O[C@H]2O[C@H](C(=O)O)[C@@H](O)[C@H](O)[C@H]2O[C@@H]2O[C@H](C(=O)O)[C@@H](O)[C@H](O)[C@H]2O)CC[C@]2(C)[C@H]3C(=O)C=C4[C@@H]5C[C@@](C)(C(=O)O)CC[C@]5(C)CC[C@@]4(C)[C@]3(C)CC[C@@H]12`, for which the Potency result in [1], in assay [2], in [3], in assay [4], in assay [5] and in [6] was “inactive” throughout. Also, the Potency result in assay [7], in assay [10], in assay [11], in assay [17], in [12] and in assay [13] was “inactive” throughout. In addition, the Potency entry in assay [14], in assay [19] and in [15] was “inactive” each time. The max activation in assay [18] was -0.648%. In assay [20], the compound was called inactive.
Consider `NCCNCCNCCN`, for which the Potency entry in [1], in assay [2], in [3], in assay [4], in assay [5] and in [6] was “inactive” each time. Besides, the Potency entry in assay [7], in [8], in assay [10], in assay [11], in assay [12] and in [13] was “inactive” throughout. Further, in assay [9], the compound was classed as inactive. For the same compound, the max activation in assay [18] is -2.83%.
Consider `CC(=O)CC(=O)N(C)C`, for which the Potency result in assay [1], in [2], in assay [3], in assay [4], in assay [5] and in assay [6] was “inactive” throughout. The Potency result in [7], in [8], in assay [10], in assay [11], in assay [17] and in assay [12] was “inactive” in each case. The Potency result in assay [13], in assay [14], in assay [15] and in [16] was “inactive” each time. The result in assay [9] was inactive.
For `Cc1ccccc1C=O`, the Potency result in assay [1], in assay [2], in [3], in assay [4], in assay [5] and in assay [6] was “inactive” in each case. Besides, the Potency result in [7], in assay [8], in assay [10], in [11], in assay [12] and in assay [13] was “inactive” each time. In addition, the Potency entry in assay [14], in assay [15] and in assay [16] was “inactive” in each case. For the same compound, in assay [9], the call was inactive.
In the case of `CCc1cccc(O)c1`, the Potency entry in assay [1], in assay [2], in assay [3], in [4], in assay [5] and in [6] was “inactive” in each case. For the same compound, the Potency result in assay [7], in [8], in [10], in [11], in assay [12] and in assay [13] was “inactive” throughout. For the same compound, the Potency entry in assay [14] and in assay [15] was “inactive” each time. For the same compound, in assay [9], the compound was classed as inactive.
Turning to `COCN(COC)c1nc(N(COC)COC)nc(N(COC)COC)n1`, the Potency entry in assay [1], in assay [2], in assay [3], in assay [4], in assay [5] and in [6] was “inactive” throughout. Also, the Potency result in assay [7], in assay [8], in [10], in assay [11], in [17] and in assay [12] was “inactive” in each case. Moreover, in [15], the Potency result is “inactive”. Moreover, in assay [9], the outcome was inactive. The Potency in assay [14] is 54.5 µM (active).
